This is an account of results in PubChem BioAssay (Tox21).

The nature of assay [1]: qHTS assay to test for compound auto fluorescence at 460 nm (blue) in HEK293 cell free culture (AID 720681). The procedure, abridged:
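Blue fluorescence (Ex 405/Em 460 nm, triamterene-equivalent) was read immediately after pin transfer of compound or DMSO into medium (DMEM, 10% FBS) without cells.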
On the technique in general: In qHTS, concentration-response curves come from the screen itself.

Assay [2] in a line: qHTS assay to test for compound auto fluorescence at 535 nm (green) in HEK293 cell free culture (AID 720682). The gist of the method: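 Fluorescein serves as the green reference fluorophore; each compound's intrinsic emission at 535 nm (excitation 485 nm) is reported as an equivalent amount of that dye, measured in serum-containing DMEM without cells.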
Assay [3] can be described thus: qHTS assay to test for compound auto fluorescence at 590 nm (red) in HEK293 cell free culture (AID 720683). The gist of the method: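 Red-channel autofluorescence of compounds in culture medium (DMEM, 10% FBS), no cells, measured at 540/590 nm. Rose Bengal sodium is the reference fluorophore for equivalence.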
A short description of assay [4]: qHTS assay to test for compound auto fluorescence at 590 nm (red) in HepG2 cell free culture (AID 720684). The gist of the method: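 Plate contents were MEM with 10% FBS plus test compound or DMSO, no cells. Fluorescence was recorded with 540 nm excitation and 590 nm emission.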
The nature of assay [5]: qHTS assay to test for compound auto fluorescence at 460 nm (blue) in HepG2 cell free culture (AID 720685). The procedure, abridged: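 Compound (23 nL) or DMSO pinned into cell-free MEM with 10% FBS; blue fluorescence read at 405/460 nm excitation/emission, expressed as auto-fluorescence equivalency to triamterene.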
A short description of assay [6]: qHTS assay to test for compound auto fluorescence at 535 nm (green) in HepG2 cell free culture (AID 720686).
The nature of assay [7]: qHTS assay to test for compound auto fluorescence at 460 nm (blue) in HepG2 cells (AID 720687). The procedure, abridged: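 Blue-channel autofluorescence (Ex/Em 405/460 nm, triamterene-equivalent) was measured after 1 hr compound exposure at 37 C, 5% CO2. Cells were HepG2, plated overnight at 37 C in MEM plus 10% FBS.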
Assay [8] concerns the target Glucocorticoid receptor (Homo sapiens) (UniProt P04150). As to the kind of experiment: qHTS assay to identify small molecule antagonists of the glucocorticoid receptor (GR) signaling pathway (AID 720692; active = well fitted inhibition curve with a large enough effect in the signal ratio in the repeat runs, not every such curve was filed as active; the % refers to the signal ratio). The procedure, abridged:
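Dexamethasone (5 nM final) stimulated a stably integrated GRE-beta-lactamase reporter in HeLa cells during 18 h co-incubation with compounds; signal was quantified as fluorescence intensity of B/G FRET substrate after 2 h.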

A short description of assay [9]: qHTS assay to identify small molecule antagonists of the glucocorticoid receptor (GR) signaling pathway - cell viability counter screen (AID 720693). Note: nearly all actives have a fitted effect of over 55% in size.
Assay [10] can be described thus: qHTS assay for identifying genotoxic compounds that show differential cytotoxicity against isogenic chicken DT40 cell lines with known DNA damage response pathways - wild type cell line (AID 743012). Note: nearly all actives have a fitted effect of over 60% in size. Note: potency is the fitted concentration of half-maximal effect. The gist of the method: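 Using parental DT40 (300 cells/well), compounds delivered in DMSO incubate 40 h at 37 C/5% CO2. CellTiter-Glo reagent then stands 30 min at room temperature, and luminescence gives cell viability.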

Assay [11] can be described thus: qHTS assay for identifying genotoxic compounds that show differential cytotoxicity against isogenic chicken DT40 cell lines with known DNA damage response pathways - Rev3 mutant cell line (AID 743014). Note: nearly all actives have a fitted effect of over 55% in size. Note: potency is the fitted concentration of half-maximal effect.
Assay [12] is described as follows: qHTS assay for identifying genotoxic compounds that show differential cytotoxicity against isogenic chicken DT40 cell lines with known DNA damage response pathways - Rad54/Ku70 mutant cell line (AID 743015). Note: nearly all actives have a fitted effect of over 60% in size. Note: potency is the fitted concentration of half-maximal effect.
The nature of assay [13]: qHTS assay to identify small molecule antagonists of the androgen receptor (AR) signaling pathway - cell viability counter screen (AID 743033; note: nearly all actives have a fitted effect of over 45% in size).
Assay [14] in a line: qHTS assay to identify small molecule antagonists of the androgen receptor (AR) signaling pathway using the MDA cell line - cell viability counter screen (AID 743041; note: nearly all actives have a fitted effect of over 45% in size). The procedure, abridged: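 R1881-driven MDA-kb2 AR-luc cells, 3,000/well, were dosed with library compounds for 16 h; cell health came from CellTiter-Fluor fluorescence in the reporter wells.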
Assay [15] is described as follows: qHTS assay to identify small molecule antagonists of the thyroid receptor (TR) signaling pathway - cell viability counter screen (AID 743064). Note: nearly all actives have a fitted effect of over 50% in size. The procedure, abridged: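 Fluorescence from CellTiter-Fluor, added after 23.5 h exposure at 37 °C, reported viability of GH3.TRE-Luc cells co-treated with compound and 1 nM T3. Measured in the same wells as the luciferase TR readout.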

Assay [16] deals with Glucocorticoid receptor (Homo sapiens) (UniProt P04150). As to the kind of experiment: qHTS assay to identify small molecule agonists of the glucocorticoid receptor (GR) signaling pathway (AID 720691; active = well fitted activation curve with a large enough effect in the signal ratio in the repeat runs, not every such curve was filed as active; the % refers to the signal ratio). The procedure, abridged: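 Reporter read-out: fluorescence intensity following 2 h room-temperature LiveBLAzer B/G FRET substrate loading. Prior step: GR-bla HeLa cells held 4 h, then treated 18 h at 37 C.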

Molecules are shown by their SMILES. A number with no mark means an inactive call. Inconclusive results are not listed. Calls of active or inactive are those of the source. Unless noted, calls come from the whole dose curve; as a rule, active = well fitted curve in the direction sought with a large enough effect in the repeat runs; inconclusive = weak or mixed curves; inactive = no such curve, though single readings can be large; an effect the other way counts as inactive or inconclusive.
% is set by controls: 0 for no effect and ±100 for the full control effect.

Sequence of Glucocorticoid receptor (Homo sapiens) (P04150 whole entry, looked up): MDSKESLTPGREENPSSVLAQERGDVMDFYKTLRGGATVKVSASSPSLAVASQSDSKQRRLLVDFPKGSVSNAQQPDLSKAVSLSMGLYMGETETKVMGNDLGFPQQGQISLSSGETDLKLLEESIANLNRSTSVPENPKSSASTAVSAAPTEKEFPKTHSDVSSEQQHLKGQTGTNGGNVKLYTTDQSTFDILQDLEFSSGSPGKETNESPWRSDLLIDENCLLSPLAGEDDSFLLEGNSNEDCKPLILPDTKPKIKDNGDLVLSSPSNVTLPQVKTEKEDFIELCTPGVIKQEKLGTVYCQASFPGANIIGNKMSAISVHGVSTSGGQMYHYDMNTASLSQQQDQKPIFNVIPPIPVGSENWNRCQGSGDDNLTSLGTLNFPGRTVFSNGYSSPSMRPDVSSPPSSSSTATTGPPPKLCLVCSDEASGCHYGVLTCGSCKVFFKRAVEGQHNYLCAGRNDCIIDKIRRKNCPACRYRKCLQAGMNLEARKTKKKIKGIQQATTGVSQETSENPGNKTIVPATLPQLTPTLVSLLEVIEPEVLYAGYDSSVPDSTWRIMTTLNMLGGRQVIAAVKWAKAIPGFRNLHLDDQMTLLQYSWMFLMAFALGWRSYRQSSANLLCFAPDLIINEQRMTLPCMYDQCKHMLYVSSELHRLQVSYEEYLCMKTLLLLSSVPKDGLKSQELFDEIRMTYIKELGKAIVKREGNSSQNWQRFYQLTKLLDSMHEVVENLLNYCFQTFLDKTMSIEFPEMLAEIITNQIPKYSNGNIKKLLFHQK

On to `C/C=C1\[C@H]2C=C(C)C[C@]1(N)c1ccc(=O)[nH]c1C2`, for which the Potency entry in [1], in assay [8], in assay [9], in assay [10], in assay [11] and in assay [12] was “inactive” in each case. Also, the Potency result in [13], in assay [14] and in assay [15] was “inactive” throughout. In addition, the call in assay [2], in assay [3], in assay [4], in assay [5], in assay [6] and in assay [7] was inactive.

As for `CC(C)=CCCC(C)C=O` (stereo not given), the molecule was called inactive in assay [2], in assay [3], in [4], in assay [5], in assay [6] and in assay [7]. The Potency entry in [9], in assay [14] and in assay [15] was “inactive” in each case. For the same molecule, the Potency in assay [12] was 61.1 µM (active).

`CCCCCCCCCCCCCCCCCCCl`: the fluorescence, % of fluorescent control in assay [1] is -0.0234% [at 3.72 µM]; in assay [3], 0.0246% [at 3.72 µM]; in [5], -0.0175% [at 3.72 µM]; in assay [7], -0.0032% [at 3.72 µM]. Also, the activity change in assay [2] is 0.0076% [at 3.72 µM]. In addition, the fluorescence, % of Rose Bengal in assay [4] was -0.217% [at 3.72 µM]. Besides, the fluorescence, % of fluorescein control in [6] was 0.0829% [at 3.72 µM]. Besides, the viability change, negative = cytotoxic is -4.59% [at 7.04 µM] in [9] and -1.19% [at 8.47 µM] in [14]. In addition, the activity change, negative = cytotoxicity in assay [10] was 14.5% [at 8.52 µM]; in assay [13] it was -8.37% [at 7.04 µM].

`CC(=O)OCC(=O)[C@@]1(O)CC[C@H]2[C@@H]3CCC4=CC(=O)C=C[C@]4(C)[C@@]3(F)[C@@H](O)C[C@@]21C`: the activity change in assay [2] is 0.114% [at 18.6 µM]. For the same molecule, the fluorescence, % of fluorescent control in [3] is 0.0194% [at 18.6 µM]; in assay [5], 0.0112% [at 18.6 µM]; in [7], -0.158% [at 18.6 µM]. Also, the fluorescence, % of Rose Bengal in assay [4] was -0.0287% [at 18.6 µM]. The fluorescence, % of fluorescein control in assay [6] was -0.0779% [at 18.6 µM]. In addition, the Potency entry in assay [9], in [10], in [12], in assay [13], in assay [14] and in assay [15] was “inactive” in each case.

Consider `CC(=O)Nc1cccc(N)c1`, for which the Potency entry in [1], in assay [16], in [8], in assay [9], in assay [10] and in assay [11] was “inactive” in each case. The Potency entry in assay [12], in assay [13], in assay [14] and in [15] was “inactive” each time. Further, the molecule was called inactive in assay [2], in assay [3], in [6] and in [7].

As to `C1=COCCC1`, the Potency result in assay [1], in assay [8], in assay [9], in assay [10], in assay [11] and in [12] was “inactive” in each case. In addition, the Potency entry in assay [13] and in [14] was “inactive” throughout. For the same molecule, the molecule was called inactive in assay [2], in [3], in assay [4], in assay [5], in assay [6] and in [7].

`CCCCCCCCCCCCN1CCOCC1`: the Potency entry in assay [1], in [16], in [8], in assay [9], in assay [13] and in assay [14] was “inactive” throughout. In addition, the Potency entry in assay [15] was “inactive”. Besides, the call in assay [2], in [3], in assay [5], in [6] and in [7] was inactive. The Potency in assay [10] is 27.3 µM (active); in [11] it was 8.63 µM (active); in [12] it was 19.3 µM (active).

Turning to `O=C(O)CNc1ccccc1`, the Potency result in [1], in [16], in assay [8], in assay [9], in assay [10] and in assay [11] was “inactive” in each case. For the same molecule, the Potency entry in [12], in assay [13], in assay [14] and in [15] was “inactive” throughout. Further, the molecule was called inactive in assay [2], in [3], in [4], in assay [5], in assay [6] and in [7].

`CC(C)(C)NCC(O)COc1ccc(NC(=O)NC2CCCCC2)cc1` (stereo not given): the result in assay [2], in assay [3], in assay [4], in assay [5], in [6] and in assay [7] was inactive. Moreover, the Potency entry in [16], in assay [8], in [9], in assay [13] and in [14] was “inactive” throughout. The Potency was 29.8 µM (active) in assay [10] and 26.6 µM (active) in assay [12].
